IL1B secr inh – qHTS for Inhibitors of Inflammasome Signaling: IL-1-beta AlphaLISA Primary Screen | 4.7% of 360,000 active | activity change, % at 57.5 µM | THP-1 LPS/ATP IL-1B secretion, AlphaLISA, 16 h; stronger effect = lower value; in the data active means activity change below about -50%; inconclusive means mostly about -30% to -49%
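Secreted IL-1B measured by AlphaLISA bead assay after 16 h compound exposure of THP-1 cells; compounds (final up to 57.5 uM) added 1 h before LPS (250 ng/mL) and ATP (1.25 mM) stimulation; lower signal means less secretion.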
DT40 TDP1 no CPT – qHTS for Inhibitors of human tyrosyl-DNA phosphodiesterase 1 (TDP1): qHTS in cells in absence of CPT; Potency, µM (top dose mostly 46.2 µM), without a hit: at the highest dose activity change, negative = growth inhibition, usual class: inhibitors; 15% of 420,000 active; DT40 Tdp1-/- hTDP1 cells, no CPT, ATP luminescence, 48 h; further: potency means the concentration at half of the fitted maximal effect; nearly all actives have a fitted effect of over 55% in size
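DT40 Tdp1-/-;hTDP1 cells, no CPT (DMSO vehicle only), 400 cells/well; compounds pin-transferred; ≥48 hr, 37 °C; CellTiter-Glo 30 min RT dark, luminescence read.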
VP16 counter – VP16 counterscreen qHTS for inhibitors of ROR gamma transcriptional activity; Drosophila S2 Gal4-VP16 UAS-luciferase, luminescence, 20 h; Potency, µM (top dose mostly 53.6 µM), inactives show top-dose activity, negative = inhibition, hits mostly inhibitors; 3.5% of 310,000 active;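 further: Gal4-VP16 expression switched on by copper sulfate through the metallothionein promoter; potency means the concentration at half of the fitted maximal effect; nearly all actives have a fitted effect of over 50% in size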
TDP1 cell CPT – qHTS for Inhibitors of human tyrosyl-DNA phosphodiesterase 1 (TDP1): qHTS in cells in presence of CPT; chicken DT40 Tdp1-/-;hTDP1 cells + 20 nM CPT, ATP luminescence, 48 h; Potency, µM (series often up to 46.2 µM), inactives show at the top dose activity change, negative = growth inhibition, most hits filed as inhibitors; 12% of 420,000 active; further: potency means the concentration at half of the fitted maximal effect; nearly all actives have a fitted effect of over 55% in size
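Cell growth measured by CellTiter-Glo luminescence after a minimum 48 h, 37 C compound exposure with 20 nM CPT in Tdp1-knockout DT40 cells stably expressing hTDP1, seeded 400/well; qHTS titration format.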
ELG1 repair inh – qHTS screen for small molecules that inhibit ELG1-dependent DNA repair in human embryonic kidney (HEK293T) cells expressing luciferase-tagged ELG1; HEK293T ELG1-luciferase reporter, luminescence, 16 h; DNA damage induced by 5-fluorouridine; Potency, µM (top dose mostly 46.1 µM), inactives show top-dose activity change, negative = inhibition, hits mostly inhibitors; 2.3% of 330,000 active; AID 504467, 2011; further: potency means the concentration at half of the fitted maximal effect; nearly all actives have a fitted effect of over 55% in size
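Overnight (16 hr) co-exposure of 2,000 cells/well to 5-fluorouridine and compound at 37 °C preceded detection. Luciferase was quantified via ONE-Glo luminescence; loss of signal denotes inhibition.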
RORg inh – qHTS for inhibitors of ROR gamma transcriptional activity | Drosophila S2 Gal4-RORgamma UAS-luciferase reporter, 20 h | 5.4% of 310,000 active | Potency, µM (series often up to 53.6 µM), for inactives: top-dose activity change, negative = inhibition, hits mostly inhibitors; further: potency means the concentration at half of the fitted maximal effect; nearly all actives have a fitted effect of over 60% in size
Target sequence (P51450 whole entry, looked up, the tested form may be a part): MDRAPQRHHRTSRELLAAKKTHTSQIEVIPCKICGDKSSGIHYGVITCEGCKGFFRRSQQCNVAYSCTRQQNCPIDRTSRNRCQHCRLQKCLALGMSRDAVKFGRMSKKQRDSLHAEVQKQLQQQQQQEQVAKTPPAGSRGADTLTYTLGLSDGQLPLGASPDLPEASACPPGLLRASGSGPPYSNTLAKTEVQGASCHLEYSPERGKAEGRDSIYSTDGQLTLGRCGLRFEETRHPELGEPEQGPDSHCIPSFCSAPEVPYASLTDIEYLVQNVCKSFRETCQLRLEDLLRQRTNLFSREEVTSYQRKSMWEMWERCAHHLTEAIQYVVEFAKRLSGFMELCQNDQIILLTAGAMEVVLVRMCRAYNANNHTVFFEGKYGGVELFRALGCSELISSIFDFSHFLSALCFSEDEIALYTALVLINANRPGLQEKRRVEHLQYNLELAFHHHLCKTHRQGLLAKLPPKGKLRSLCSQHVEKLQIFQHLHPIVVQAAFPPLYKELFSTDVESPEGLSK
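Drosophila Schneider cells stably carrying a metallothionein-driven Gal4 DBD–ROR gamma fusion and a UAS-Photinus luciferase reporter were exposed to compound for 1 hr, then induced with copper sulfate (700 uM final) for 20 hr at ambient temperature before luminescence reading.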
Active calls of the source: *; ? = inconclusive; nt = no result given; [ ] = remark or other dose. Shown are actives, neighbours in structure and some others; about 21% of the full set was active somewhere. Unless noted, the call rests on the fitted dose curve; in most records, active means well fitted curve in the direction sought with a large enough effect; inconclusive means small, poorly fitted or top-dose-only effect, or another doubt; inactive means no such curve, though single readings can be large; an effect the other way counts as inactive or inconclusive. On the % scale 0 is the no-effect control and ±100 the full control effect.

SMILES | IL1B secr inh | DT40 TDP1 no CPT | VP16 counter | TDP1 cell CPT | ELG1 repair inh | RORg inh
CCC(C)(C)OC(=O)N[C@@H](Cc1c[nH]c2ccccc12)C(=O)N[C@@H](CCSC)C(=O)N[C@@H](CC(=O)O)C(=O)N[C@@H](Cc1ccccc1)C(N)=O | nt | -22.7% | nt | -5.7% | nt | nt
O=[N+]([O-])c1cc(C=Nc2cccc3c(O)cccc23)ccc1Cl | nt | nt | -17.8% | nt | -14.0% | ?
CCCCCCCN1C(Nc2ccccc2)=NC[C@@H]1CC(C)C | -77.8* | 16.4µM* | 0.2% | 11.6µM* | -15.7% | -11.0%
COc1ccccc1Nc1nc(-c2ccc([N+](=O)[O-])cc2)nc2ccccc12 | 78.1 | ? | nt | ? | nt | nt
COc1ccc(C(=O)Nc2nc3ccccc3s2)cc1OC | -87.5* | -9.6% | ? | 2.5% | ? | 13.9%
Cc1c(C(=O)N(Cc2ccc(Cl)cc2)CC2CCCO2)oc2ccc(F)cc12 (configuration not stated) | nt | 14.6µM* | nt | ? | nt | nt
COC(=O)/C(=N/Nc1ccc(C)cc1)N1CCCc2ccccc21 | ? | ? | -5.4% | 11.6µM* | 6.2% | 14.1%
COc1cc(=O)n2c(c1C(=O)N(C)Cc1nonc1C)CCN(C(=O)c1cccc(C)c1C)CC2 | nt | -7.1% | nt | 4.7% | nt | nt
C=CCOc1ccccc1CN(CCc1ccccc1)C(=O)c1cccc(S(C)(=O)=O)c1 | ? | ? | -16.9% | ? | ? | -1.4%
O=C1/C(=C/c2ccc(F)cc2)SC(=S)N1Nc1ncc(C(F)(F)F)cc1Cl | -11.3 | -7.4% | -6.7% | ? | ? | -1.4%
Cc1c(Cc2ccccc2)c(=O)oc2cc(OCc3ccc(C(=O)O)cc3)ccc12 | -13.6 | -4.9% | -6.8% | 2.0% | 17.4% | 1.4%
CC(C)(C)NC(=O)C(c1ccnc2ccccc12)n1c(=O)c(-c2cc3ccccc3[nH]2)nc2ccccc21 (configuration not stated) | 6.7 | 18.4µM* | nt | ? | nt | nt
CC(C)c1ccccc1NC(=O)COC(=O)c1cc([N+](=O)[O-])ccc1N1CCOCC1 | -19.3 | 18.4µM* | nt | ? | ? | nt
O=C(c1ccc2c3c(cccc13)CC2)C1CCCN(Cc2ccc(OCCO)cc2)C1 (configuration not stated) | -12.9 | ? | -3.4% | ? | -18.3% | -22.5%
COc1ccc(/C=C2\SC(=S)N(CCCC(=O)NNC(=O)c3ccccc3O)C2=O)cc1 | 68.8 | 8.2µM* | 1.58µM* | ? | ? | 0.708µM*
CCn1c(COc2ccccc2)nc2ccccc21 | -19.2 | -25.4% | ? | -8.5% | ? | ?
COc1ccc(-c2cc(C(=O)Nc3cnn(Cc4ccc(F)cc4)c3)no2)cc1OC | nt | -25.5% | nt | -28.8% | nt | nt
Cc1cc(OCC(=O)N2CCc3ccccc3C2)c2c(-c3ccccc3)cc(=O)oc2c1 | -26.2 | ? | -0.4% | 23.1µM* | ? | -9.1%
COc1ccc(OC)c(CCNc2nc3cc(OC)c(OC)cc3c3nc(-c4cccnc4)nn23)c1 | nt | -15.9% | nt | -5.7% | nt | nt
C[C@H](NC(=O)c1nc[nH]c1C(=O)N1CCc2ccccc2C1)C(=O)OCc1ccccc1 | 2.7 | ? | -21.4% | -27.1% | 1.1% | ?
C=Cc1ccc(Cn2c(C(=O)O)c(CNC3CCCCC3)c3ccc(OC)cc32)cc1 | nt | 20.6µM* | nt | 20.6µM* | nt | nt
Nc1nnc(SCC(=O)Nc2cccc(F)c2)s1 | nt | 11.4% | nt | 15.4% | nt | nt
CCC1CN(C(=O)N2CCC(C(=O)NCc3ccccc3OC)CC2)c2cc(C)ccc2O1 (configuration not stated) | 5.4 | ? | -8.2% | 16.4µM* | ? | ?
Cc1ccc(/C=[N+](\[O-])c2ccc(N(C)C)cc2)c2nsnc12 | -99.5* | 16.4µM* | ? | 7.31µM* | ? | 5.01µM*

Screens (PubChem)
